Activity calls are given as the source filed them. Rule for the calls: active = hit-call score of the fitted dose curve at least 0.9, where 1 is the maximum; inactive = score below 0.9.
How the values were obtained:
[1] = molecular target: CCAAT/enhancer-binding protein beta (Homo sapiens) (UniProt P17676); experiment: ATG_C_EBP_CIS: Attagene CIS-FACTORIAL HepG2 Assay for human CCAAT/Enhancer Binding Protein (C/EBP) beta (AID 2282927); details: HepG2 Attagene cis-factorial transcription factor reporter; actives raise or lower the signal
Method in brief: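 Chemical-treated HepG2 cells (24 h) bearing cis-regulated reporter constructs were processed for total RNA, then reverse transcription, PCR amplification, fluorescent primer extension and fragment analysis; gain- and loss-of-signal were fitted against DMSO.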

[2] = ATG_CMV_CIS: Attagene CIS-FACTORIAL HepG2 Assay for human CMV (Internal Marker) (AID 2282928); details: HepG2 CMV promoter reporter, transcription factor profiling; actives raise or lower the signal;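 note: endpoint acts as a background internal control marker rather than a target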
Method in brief: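 Readout: fluorescent reporter cDNA fragments separated by capillary electrophoresis after RT-PCR and HpaI cut. Cells: HepG2 carrying transfected cis-promoter reporter constructs, dosed 24 h. Endpoint serves as background internal-marker control, fit bidirectionally versus DMSO.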

[3] = molecular target: Aryl hydrocarbon receptor (Homo sapiens) (UniProt P35869); experiment: ATG_Ahr_CIS: Attagene CIS-FACTORIAL HepG2 Assay for human Aryl Hydrocarbon Receptor (Ahr) (AID 2282930); details: HepG2 AhR cis-factorial reporter transcription; actives raise or lower the signal
Method in brief: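 Following 24 h of chemical dosing, transfected HepG2 liver cells with cis-driven reporter units were lysed for RNA; reporter mRNA was quantified via RT-PCR and capillary electrophoresis, and responses fitted bidirectionally from DMSO.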

[4] = ATG_AP_1_CIS: Attagene CIS-FACTORIAL HepG2 Assay for human Activator Protein 1 (AP-1) (AID 2282931); details: HepG2 Attagene cis-factorial AP-1 reporter mRNA; actives raise or lower the signal
Method in brief: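 Endogenous transcription-factor activity in human HepG2 liver cells is read through a cis-promoter reporter transcript, sampled 24 h after dosing. Detection uses RT-PCR with capillary electrophoresis; values come from bidirectional fitting relative to DMSO.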

[5] = ATG_AP_2_CIS: Attagene CIS-FACTORIAL HepG2 Assay for human Activator Protein 2 (AP-2) (AID 2282932); details: HepG2 AP-2 cis-reporter, Attagene transcription factor profiling; actives raise or lower the signal
Method in brief: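 Cells (HepG2) transfected with promoter-driven reporter constructs, treated 24 h. Total RNA reverse-transcribed, reporter cDNA PCR-amplified, FAM-labelled by primer extension, digested, resolved by capillary electrophoresis. Activity fitted both directions versus DMSO.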

[6] = ATG_BRE_CIS: Attagene CIS-FACTORIAL HepG2 Assay for human Bone Morphogenetic Protein (BMP) Response Element (BRE) (AID 2282933); details: HepG2 BMP response element reporter, Attagene transcription factor profiling; actives raise or lower the signal
Method in brief: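 Transient MRTU transfection of human HepG2 liver cells; 24 h compound treatment; total RNA isolated, reverse-transcribed, PCR-amplified, 6-FAM labelled, HpaI-cut, capillary electrophoresis. DMSO = negative control/baseline, bidirectional fit.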

[7] = molecular target: Retinoic acid receptor alpha (Homo sapiens) (UniProt P10276); experiment: ATG_DR5_RAR_CIS: Attagene CIS-FACTORIAL HepG2 Assay for human Retinoic Acid Receptor Alpha (RARE), DR5 submotif (AID 2282934); details: HepG2 Attagene cis-factorial RARE DR5 reporter, mRNA; actives raise or lower the signal;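 for AC50: reporter responds to endogenous RAR alpha beta and gamma in HepG2 not RARA alone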
Method in brief: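 Transfected HepG2 reporter cells are exposed to chemicals for 24 h. Then RNA is extracted and the DR5 element reporter transcript is measured by RT-PCR and capillary electrophoresis, with bidirectional curve fitting relative to DMSO.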

[8] = molecular target: Transcription factor E2F1 (Homo sapiens) (UniProt Q01094); experiment: ATG_E2F_CIS: Attagene CIS-FACTORIAL HepG2 Assay for human E2F Transcription Factor 1 (AID 2282935); details: HepG2 Attagene cis-reporter, E2F reporter RNA transcripts; actives raise or lower the signal
Method in brief: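 First, HepG2 cells were transfected with reporter transcription units. Next, they were dosed for 24 h. Then RNA was isolated, converted to cDNA, PCR-amplified, FAM-labeled, HpaI-digested and analyzed by capillary electrophoresis.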

[9] = ATG_DR4_LXR_CIS: Attagene CIS-FACTORIAL HepG2 Assay for human Liver X Receptor (LXR), DR4 submotif (AID 2282929); details: HepG2 Attagene DR4 cis-reporter, mRNA transcription; actives raise or lower the signal
Method in brief: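 Cells were transfected with multiple reporter transcription units, exposed to chemicals for 24 hours, then lysed for RNA. Reporter mRNA induction was measured by RT-PCR with capillary electrophoresis detection and fitted in both directions relative to DMSO.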

Measured: AC50

Chain of CCAAT/enhancer-binding protein beta (Homo sapiens) (P17676 whole entry, looked up, the tested form may be a part): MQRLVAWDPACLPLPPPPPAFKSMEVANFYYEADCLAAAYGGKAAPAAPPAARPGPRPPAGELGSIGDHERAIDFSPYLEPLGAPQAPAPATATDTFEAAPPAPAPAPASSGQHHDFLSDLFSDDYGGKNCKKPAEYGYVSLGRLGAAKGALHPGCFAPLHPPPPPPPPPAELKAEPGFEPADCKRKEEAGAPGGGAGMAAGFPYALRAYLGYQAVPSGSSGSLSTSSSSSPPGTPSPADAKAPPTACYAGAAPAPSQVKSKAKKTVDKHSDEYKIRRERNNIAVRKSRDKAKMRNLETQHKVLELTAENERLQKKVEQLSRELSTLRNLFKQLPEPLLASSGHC
Chain of Retinoic acid receptor alpha (Homo sapiens) (P10276 whole entry, looked up): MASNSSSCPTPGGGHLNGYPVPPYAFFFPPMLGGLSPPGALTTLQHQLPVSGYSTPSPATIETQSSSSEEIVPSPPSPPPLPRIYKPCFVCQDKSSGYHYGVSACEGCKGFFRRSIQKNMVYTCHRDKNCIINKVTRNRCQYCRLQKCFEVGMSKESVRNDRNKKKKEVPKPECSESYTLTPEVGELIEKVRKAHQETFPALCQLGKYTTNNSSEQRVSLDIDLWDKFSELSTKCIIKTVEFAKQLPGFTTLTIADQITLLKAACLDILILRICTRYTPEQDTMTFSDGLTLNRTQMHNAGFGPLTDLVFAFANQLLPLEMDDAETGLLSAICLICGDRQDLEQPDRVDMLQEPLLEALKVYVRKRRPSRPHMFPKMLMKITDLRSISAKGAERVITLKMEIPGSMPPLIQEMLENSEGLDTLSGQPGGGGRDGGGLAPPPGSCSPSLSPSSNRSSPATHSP
Chain of Transcription factor E2F1 (Homo sapiens) (Q01094 whole entry, looked up): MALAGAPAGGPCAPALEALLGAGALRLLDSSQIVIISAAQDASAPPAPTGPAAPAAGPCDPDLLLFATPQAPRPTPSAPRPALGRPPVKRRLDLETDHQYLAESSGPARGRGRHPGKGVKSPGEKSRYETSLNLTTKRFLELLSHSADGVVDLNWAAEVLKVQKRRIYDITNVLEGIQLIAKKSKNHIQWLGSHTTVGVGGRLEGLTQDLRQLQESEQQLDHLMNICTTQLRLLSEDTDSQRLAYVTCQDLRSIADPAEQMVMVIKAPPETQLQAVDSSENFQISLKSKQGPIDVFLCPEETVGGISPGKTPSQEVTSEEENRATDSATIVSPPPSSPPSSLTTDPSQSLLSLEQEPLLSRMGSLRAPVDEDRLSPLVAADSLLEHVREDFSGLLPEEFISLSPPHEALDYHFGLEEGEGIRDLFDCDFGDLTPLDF
Chain of Aryl hydrocarbon receptor (Homo sapiens) (P35869 whole entry, looked up): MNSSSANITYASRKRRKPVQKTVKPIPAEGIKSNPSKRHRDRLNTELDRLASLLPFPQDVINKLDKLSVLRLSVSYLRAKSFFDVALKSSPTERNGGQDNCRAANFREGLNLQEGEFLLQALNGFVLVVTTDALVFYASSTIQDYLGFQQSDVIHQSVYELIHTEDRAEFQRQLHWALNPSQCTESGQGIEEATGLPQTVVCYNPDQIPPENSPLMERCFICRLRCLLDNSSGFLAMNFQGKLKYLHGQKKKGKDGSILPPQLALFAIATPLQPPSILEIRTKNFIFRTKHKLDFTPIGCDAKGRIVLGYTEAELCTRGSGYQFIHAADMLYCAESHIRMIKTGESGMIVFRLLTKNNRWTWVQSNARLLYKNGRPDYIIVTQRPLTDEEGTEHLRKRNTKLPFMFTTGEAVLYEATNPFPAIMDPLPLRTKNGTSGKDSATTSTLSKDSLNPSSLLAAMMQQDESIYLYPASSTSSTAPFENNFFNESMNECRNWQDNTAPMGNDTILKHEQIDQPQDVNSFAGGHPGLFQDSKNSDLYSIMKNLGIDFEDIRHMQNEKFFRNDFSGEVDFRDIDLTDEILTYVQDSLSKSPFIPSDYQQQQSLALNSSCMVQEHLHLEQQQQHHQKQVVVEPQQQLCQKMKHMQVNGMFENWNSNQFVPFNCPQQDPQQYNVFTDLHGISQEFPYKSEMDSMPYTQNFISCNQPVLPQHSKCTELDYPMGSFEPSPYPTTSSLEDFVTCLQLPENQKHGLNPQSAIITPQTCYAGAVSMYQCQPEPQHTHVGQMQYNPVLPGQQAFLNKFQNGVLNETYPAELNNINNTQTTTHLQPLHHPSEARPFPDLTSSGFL

O=C(C=Cc1ccccc1)OCc1ccccc1
not listed: [9]
inactive: all other assays above

c1ccc(CCCc2ccncc2)cc1
active: [2] 43.2 µM | [4] 37.7 µM | [5] 100 µM | [6] 93.3 µM
inactive: all other assays above

CCCCCCC1(C)CCC(=O)O1 (centres undefined)
active: [3] 44.4 µM
inactive: all other assays above

O=C(O)c1ccccc1Nc1cccc(C(F)(F)F)c1
active: [4] 60 µM
not listed: [9]
inactive: all other assays above

N=c1ccn2c(n1)O[C@H]1[C@H](O)[C@@H](CO)O[C@H]12
not listed: [9]
inactive: all other assays above

CCCCCCCCCCCCCCCC(=O)OCC
not listed: [6]
inactive: all other assays above

OC1CCCCCCCCCCC1
active: [2] 75.4 µM | [9] 40.5 µM
not listed: [6]
inactive: all other assays above

C=C[Si](OC(C)=O)(OC(C)=O)OC(C)=O
inactive: all assays above

Nc1ccc(Cl)cc1Cl
inactive: all assays above

O=c1[nH]c(=O)c2[nH]c(=O)[nH]c2[nH]1
not listed: [8]
inactive: all other assays above

CC1OC1C1CCC2(C)OC2C1 (centres undefined)
inactive: all assays above

Cc1ccc(N/N=c2\c(=O)cc/c(=N/Nc3ccc(S(=O)(=O)O)cc3)c2=O)c(C)c1
active: [3] 9.18 µM
not listed: [2]
inactive: all other assays above

CC(C)(C)C1CCCCC1=O (centres undefined)
not listed: [1]
inactive: all other assays above

COC(=O)/C=C/C(C)=C\C=C\C(C)=C\C=C\C=C(C)\C=C\C=C(C)\C=C\C(=O)O
not listed: [9]
inactive: all other assays above

COC(=O)c1cc(Cl)ccc1[N+](=O)[O-]
not listed: [8]
inactive: all other assays above

CC1(C)[C@H]2CC[C@]1(C)C(=O)C2
inactive: all assays above

CC(=O)OCC(=O)[C@@]12N=C(C)O[C@@H]1C[C@H]1[C@@H]3CCC4=CC(=O)C=C[C@]4(C)[C@H]3[C@@H](O)C[C@@]12C
active: [7] 27.5 µM
inactive: all other assays above

CCCc1ccc(OC)cc1
not listed: [5]
inactive: all other assays above

CC(C)(C)c1n[nH]c(=O)n(N)c1=O
not listed: [1]
inactive: all other assays above

CC(=O)Nc1nnc(S(N)(=O)=O)s1
not listed: [1]
inactive: all other assays above

Cc1cccc(N)n1
not listed: [8]
inactive: all other assays above

CCCCCc1ccc(Cl)cc1
active: [2] 66.4 µM | [7] 84.1 µM | [8] 61.5 µM
not listed: [6]
inactive: all other assays above

O=C(C(Cl)Cl)N1CCOC12CCCCC2
active: [9] 12 µM
not listed: [4]
inactive: all other assays above

O=S(=O)(O)c1ccccc1C=Cc1ccc(-c2ccc(C=Cc3ccccc3S(=O)(=O)O)cc2)cc1
active: [6] 39.6 µM
inactive: all other assays above

SCCc1cnccn1
active: [2] 53.9 µM | [4] 27.8 µM | [6] 23.1 µM | [7] 27.6 µM
inactive: all other assays above

CCCCOCCOC(=O)COc1nc(Cl)c(Cl)cc1Cl
not listed: [1] | [5]
inactive: all other assays above

CCN(Cc1cccc(S(=O)(=O)O)c1)c1ccc(C(=C2C=CC(=[N+](CC)Cc3cccc(S(=O)(=O)[O-])c3)C=C2)c2ccccc2)cc1
active: [3] 51.2 µM
inactive: all other assays above

C=C(C)C(=O)OCCO
not listed: [2]
inactive: all other assays above

CCCC(C)CCC(C)=O (centres undefined)
not listed: [4] | [5]
inactive: all other assays above

CCCCCCCCC(=O)OCC
inactive: all assays above

CO[Si](CCC1CCC2OC2C1)(OC)OC (centres undefined)
not listed: [1] | [6] | [8]
inactive: all other assays above

O=C1CCCC(=O)O1
inactive: all assays above

O=C1CCCCCN1SSN1CCCCCC1=O
not listed: [4]
inactive: all other assays above

O=C(c1ccc(O)cc1)c1ccc(O)cc1O
active: [2] 68.7 µM | [6] 100 µM
inactive: all other assays above

NC(=O)NNC(N)=O
not listed: [9]
inactive: all other assays above

FC(F)=C(F)OC(F)(F)C(F)(F)C(F)(F)F
inactive: all assays above

CCCCCCOC(=O)C(C)CC (centres undefined)
not listed: [4]
inactive: all other assays above

Cc1ccc(C2OC[C@@H]3OC(c4ccc(C)cc4)O[C@H]([C@H](O)CO)[C@@H]3O2)cc1 (some centres undefined)
active: [4] 142 µM
not listed: [6] | [9]
inactive: all other assays above

O=C1CCCC1
not listed: [5] | [9]
inactive: all other assays above

C=C(C)c1cccc(C(C)(C)N=C=O)c1
active: [3] 100 µM
inactive: all other assays above

Reference: PubChem BioAssay (EPA / NIEHS)
